hcDAF12 agonist = H. contortus DAF-12 activation, primary screen | HEK293 hcDAF-12 lit1-tk-luc reporter, luminescence; 0% DMSO, 100% Δ7-dafachronic acid | activation, % at 6.8 µM | 370,000 compounds, 1.4% hits | AID 652067;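 active = activation above the mean of all tested compounds plus 3 SD, cut at about 5.5% in these data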
DAX1 inh-1 = DAX1 (NR0B1) inhibition, primary screen; inhibition, % at 6.8 µM; HEK293T StAR-luciferase reporter, SF-1/DAX-1 repression relief; 370,000 compounds, 1.1% hits;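 active = inhibition above the mean over all tested compounds plus 3 SD, cut at about 3.6% in these data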;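 note: higher inhibition means more luminescence from relief of DAX-1 repression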
ssDAF12 agonist = activates DAF-12 receptor from parasite S. stercoralis. HEK293 ssDAF-12/GRIP1 lit1-tk-luc reporter, luminescence; % of 3 µM dafachronic acid response. activation, % at 6.8 µM. 370,000 compounds, 1% hits. AID 652126;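 active = activation above the mean over all tested compounds plus 3 SD, cut at about 0.9% in these data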
hgDAF12 agonist = activates the H. glycines DAF-12 receptor ligand-binding domain. HEK293 GAL4-hgDAF12 UAS-luciferase reporter, agonist luminescence; normalized to butyrate control. AID 687014. 370,000 compounds, 1.8% hits. activation, % at 6.8 µM;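 active = activation above a cutoff set at the mean of all screened compounds plus 3 SD, cut at about 10% in these data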
DAX1 inh-2 = inhibitors of human orphan nuclear receptor DAX1 (NR0B1). HEK293 Gal4-DAX1 luciferase reporter, luminescence. P51843. 340,000 compounds, 0.99% hits. inhibition, % at 6.75 µM;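 active = inhibition above the mean over all tested compounds plus 3 SD, cut at about 4.2% in these data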;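 note: inhibition shows as a rise in luminescence from relieved DAX1 repression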
Target sequence (P51843 207-470 limits assumed): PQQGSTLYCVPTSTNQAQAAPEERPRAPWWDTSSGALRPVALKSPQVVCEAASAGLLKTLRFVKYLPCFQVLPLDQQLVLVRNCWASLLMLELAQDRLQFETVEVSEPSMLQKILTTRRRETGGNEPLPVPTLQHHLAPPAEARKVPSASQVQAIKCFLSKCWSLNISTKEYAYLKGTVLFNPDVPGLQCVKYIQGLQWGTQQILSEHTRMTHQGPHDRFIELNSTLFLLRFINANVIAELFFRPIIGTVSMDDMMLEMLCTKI
LXR ag = activates human LXR-beta, counter-screen for hcDAF-12 agonists; 3,400 tested, under 10 active; HEK293 Gal4-LXR tk-luc reporter, luminescence, 24 h; normalized: DMSO 0%, positive control 100%; activation, % at 6.8 µM; shares compounds with hcDAF12 agonist;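 active = mean percent activation of the reporter above a cutoff set as the average over tested compounds plus their standard deviation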
hcDAF12 ag = hcDAF-12 agonism, confirmation assay; 3,400 compounds, 61% hits; activation, % at 6.8 µM; shares compounds with hcDAF12 agonist; HEK293 hcDAF-12 lit1-tk-luc reporter, luminescence; % of Δ7-dafachronic acid response;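 active = mean activation across triplicate tests above the threshold derived from the earlier primary screen, cut at about 5.5% in these data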
hgDAF12 ag = confirmation of H. glycines DAF-12 agonists; activation, % at 6.8 µM; shares compounds with hgDAF12 agonist; AID 743050; HEK293 GAL4-hgDAF12 luciferase reporter, agonist mode; percent of butyrate response; 3,300 compounds, 80% hits;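 active = mean activation over triplicate wells above the hit cutoff derived from the earlier primary screen, cut at about 11% in these data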
LXRb DAF12 ctr = counter-screen for DAF-12 agonists: agonists of human LXR-beta | shares compounds with hgDAF12 agonist | 3,300 tested, under 10 active | activation, % at 6.8 µM | HEK293 Gal4-LXR luciferase reporter, 24 h;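 active = mean activation of the triplicate above a set limit carried over from the primary screen, none filed active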
Each line names hits and unclear results; the compound was inactive in the other large screens (follow-up assays come after a bar, where shown). This is a sample that favours compounds with a hit; in the whole collection about 4.1% have one here.

c1ccc(CSc2nnc(-c3cccnc3)o2)cc1	none
CC1(C)CC(/C=C/c2ccccc2)=Nc2ccccc2N1	hcDAF12 agonist 7.6, ssDAF12 agonist 1.8, hgDAF12 agonist 19.1, DAX1 inh-2 6.0 | LXR ag inactive | hcDAF12 ag inactive | hgDAF12 ag inactive | LXRb DAF12 ctr inactive
CN(C)c1ccc(C2NC(=O)c3ccccc3N2)cc1 (centres undefined)	hcDAF12 agonist 8.1, hgDAF12 agonist 14 | LXR ag inactive | hcDAF12 ag 8.3 | hgDAF12 ag 20 | LXRb DAF12 ctr inactive
CCn1cc(C(=O)NCCCN2CCC(C)CC2)c(=O)c2cc(S(=O)(=O)N3CCCC3)ccc21	none
CCN1CCCCC(NC(=O)c2ccc(F)cc2)C1=O (centres undefined)	none (no result: DAX1 inh-2)
COc1ccc(S(=O)(=O)Nc2ccncc2)c(C)c1C	none
O=C(COc1ccccc1)NNc1nc2c(F)cccc2s1	none
Cc1csc(NC(=O)c2cc3c(s2)CCC3)n1	hcDAF12 agonist 7.4, hgDAF12 agonist 17.2 | LXR ag inactive | hcDAF12 ag 9.0 | hgDAF12 ag 17.6 | LXRb DAF12 ctr inactive
O=[N+]([O-])c1ccc(/C=C/c2ccc3ccccc3n2)cc1	hcDAF12 agonist 11, DAX1 inh-1 3.8, ssDAF12 agonist 1.0, hgDAF12 agonist 24 | LXR ag inactive | hcDAF12 ag 9.7 | hgDAF12 ag 13 | LXRb DAF12 ctr inactive
CCOC(=O)c1c(NC(=O)C2C3CCC(O3)C2C(=O)O)sc(C)c1-c1ccc(C)cc1 (centres undefined)	none
COc1ccc(C(CCOC(=O)Oc2ccccc2)c2cc(OC)c(OC)c(OC)c2)cc1 (centres undefined)	none (no result: DAX1 inh-2)
CCOC(=O)c1ccc2c(c1)sc(=NC(=O)c1ccco1)n2CCOC	none
Cc1ccc2c(CN3CCC(C)CC3)cc(=O)oc2c1C	none
CCOC(=O)/C(=N\Nc1ncnc2ccccc12)c1ccc(OC)cc1	hcDAF12 agonist 16.8, ssDAF12 agonist 2.4, hgDAF12 agonist 18.3 | LXR ag inactive | hcDAF12 ag 11.5 | hgDAF12 ag 17.3 | LXRb DAF12 ctr inactive
CCN(CC(=O)Nc1ccccc1-c1ccccc1)Cc1nc2ccccc2c(=O)[nH]1	none
C#CCNC(=O)C[C@H]1C(=O)N(Cc2ccc(OC)cc2)C2=CCCCC[C@@]21C(=O)OC	none (no result: DAX1 inh-2)
COc1cccc(-c2ncn(CCc3ccccc3OC)c2CC(C)C)c1	none (no result: DAX1 inh-2)
Fc1ccc(Nc2nc(-c3cccnc3)cs2)cc1	hcDAF12 agonist 10, ssDAF12 agonist 1.1, hgDAF12 agonist 17, DAX1 inh-2 8.0 | LXR ag inactive | hcDAF12 ag 10 | hgDAF12 ag 20 | LXRb DAF12 ctr inactive
Nc1ccccc1C(=O)N/N=C1\C2CN3CCN(C2)CC1(c1ccccc1)C3	hcDAF12 agonist 12.2, hgDAF12 agonist 13.8, DAX1 inh-2 5.0 | LXR ag inactive | hcDAF12 ag inactive | hgDAF12 ag inactive | LXRb DAF12 ctr inactive
CN(C)c1ccc(Nc2nc(-c3cccnc3)cs2)cc1	hcDAF12 agonist 12, ssDAF12 agonist 1.3, hgDAF12 agonist 18 | LXR ag inactive | hcDAF12 ag 9.7 | hgDAF12 ag 23 | LXRb DAF12 ctr inactive
COc1cccc(/C=N/Nc2ccc([N+](=O)[O-])cc2)c1O	hcDAF12 agonist 7.3, hgDAF12 agonist 24.6 | LXR ag inactive | hcDAF12 ag 7.2 | hgDAF12 ag 20.9 | LXRb DAF12 ctr inactive
Nc1c(-c2cccs2)cnc2c(-c3ccc(F)cc3)cnn12	hcDAF12 agonist 9.0, ssDAF12 agonist 1.0, hgDAF12 agonist 16 | LXR ag inactive | hcDAF12 ag 6.6 | hgDAF12 ag 25 | LXRb DAF12 ctr inactive

Source: PubChem BioAssay
